Screening data: PubChem BioAssay, National Center for Advancing Translational Sciences (NCATS)
Only some compounds are listed: those with a hit (about 15% of all), similar ones and a draw of the others.
HCV inh – inhibitors of hepatitis C virus infection; AID 651820; 340,000 compounds, 3.4% hits; Potency, µM (titrated, usually from 41.8 µM), hits mostly inhibitors; Huh7.5.1 HCVcc-Cre infection, luciferase reporter, 44 h
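Luciferase read-out (15 sec integration) after a 15 min room-temperature substrate step quantifies HCVcc-Cre infection. Cells, 1,000 per well, had compound added 4 h post-plating, then virus at ~0.5 moi, and were cultured 44 h.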
Pf growth 48h – inhibits P. falciparum growth in the first generation, 48 h; P. falciparum luciferase growth in erythrocytes, 48 h; Potency, µM (highest dose often 28.7 µM), actives largely listed as inhibitors; 310,000 compounds, 5.9% hits
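First compound was added to culture medium, then infected red cells at 0.1% parasitemia and 2% hematocrit (final). After incubation at 37 C under 5% CO2, luciferase detection reagent was dispensed and light output recorded.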
Sm TGR inh – S. mansoni TGR enzyme inhibition. purified TGR, DTNB reduction, TNB absorbance 405 nm. Q962Y6. 360,000 compounds, 3% hits. Potency, µM (highest dose often 114 µM), hits mostly inhibitors. AID 485364; note: nearly all actives have a fitted effect of over 60% in size
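Kinetic colorimetric format: TGR-catalysed, NADPH-driven DTNB reduction monitored via TNB absorbance. Enzyme dispensed at 20 nM; compound exposure 15 min at room temperature before reaction start.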
SARS PLpro yeast – blocks SARS-CoV papain-like protease in a yeast assay; AID 485353; S. cerevisiae expressing SARS-CoV PLpro, growth rescue; Potency, µM (series often up to 32.9 µM), hits mostly activators; 330,000 compounds, 0.19% hits; calls by dose curve; note: nearly all actives have a fitted effect of over 55% in size
Pf growth 96h – P. falciparum growth inhibition at 96 hour, primary screen for plastid delayed-death inhibitors | Potency, µM (titrated, usually from 28.7 µM), most hits filed as inhibitors | 320,000 compounds, 6.9% hits | P. falciparum luciferase reporter growth, 96 h
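Readout is luminescence from an integrated firefly luciferase in P. falciparum. Red cells, 2% hematocrit and 0.05% parasitemia final, were cultured with compound through two parasite generations (96 hours) at 37 C, 5% CO2.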
HCMV antiviral – human cytomegalovirus inhibition | HFF cells, HCMV-luciferase reporter, 72 h; hits give low values | activity change, negative = inhibition, % at 57.5 µM | 410,000 compounds, 4.5% hits; in the data active = activity change below about -60%; inconclusive = no clear call, values can overlap the other calls; inactive = above about -39%
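Cell-based, HFFs, 1000 cells/well, 16 h 37C; cpds in DMSO + HCMV-luc, MOI 1 PFU/cell; 72 h 37C; OneGlo luminescence after 5 min RT; norm. to buffer vs Salinomycin 10uM.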
A number is an active result; – = inactive; ? = inconclusive; · = no result shown; [ ] = another dose, or the depositor's remark. Unless noted, calls come from the whole dose curve; as a rule, active = well fitted curve in the direction sought with a large enough effect; inconclusive = small, poorly fitted or top-dose-only effect, or another doubt; inactive = no such curve, though single readings can be large; an effect the other way counts as inactive or inconclusive.

SMILES	HCV inh	Pf growth 48h	Sm TGR inh	SARS PLpro yeast	Pf growth 96h	HCMV antiviral
O=C(NCC(c1ccccc1)N1CCCC1)C1CCN(C(=O)Nc2ccccc2)CC1 (stereo not given)	–	?	–	–	?	–
Cc1cccc(C)c1NC(=S)Nc1ccc(Cl)c(Cl)c1	–	?	–	–	–	–
Cc1ccc(C)c(S(=O)(=O)N2CCCOC2CNC(=O)C(=O)NCCC2=CCCCC2)c1 (stereo not given)	–	–	–	–	–	-66.9
CCN1[C@@H]2c3ccc(-c4ccc(OC)cc4)c(=O)n3C[C@@H]2[C@@H](CO)[C@@H]1C(=O)NCCN1CCCCC1	·	·	·	·	·	–
COc1ccc(C2C(=O)N(C3CCC(C)CC3)CC(=O)N2CCC2=CCCCC2)cc1OC (stereo not given)	·	·	–	·	·	–
COc1ccccc1Nc1nc(N)nc(CN2CCN(c3ccccc3)CC2)n1	?	–	–	–	·	–
Nc1ccc(NC(=O)CCN2CCOCC2)cc1	–	?	–	–	?	–
Cc1ccc(OCC(=O)Nc2cc(S(=O)(=O)N3CCOCC3)ccc2N2CCCC2)cc1	?	?	–	–	?	–
Cc1ccc(C(C)C)c(OCCNC(=O)c2cncc(Br)c2)c1	–	?	–	–	?	–
COc1ccc(C(=O)c2sc3nc(-c4ccc(F)cc4)ccc3c2N)cc1	·	·	–	·	·	–
O=C(CCCCn1c(=O)c2ccccc2n(CC(=O)Nc2ccccc2)c1=O)NCc1ccccc1Cl	·	·	–	·	·	–
O=C(CCC(=O)c1ccc(F)cc1)OCc1nnc(-c2ccc([N+](=O)[O-])cc2)o1	–	–	20µM	–	–	–
COc1ccc(OC)c(Cc2nnc(CCC(=O)NC3CCCCC3)o2)c1	–	–	–	–	13µM	–
CCN(CC)S(=O)(=O)c1ccc(N2CCOCC2)c(NC(=O)c2sccc2C)c1	?	·	·	–	·	–
Cc1ccc(OCCCC(=O)Nc2cc(S(=O)(=O)N3CCOCC3)ccc2N2CCOCC2)cc1	–	10µM	–	–	–	–
O=[N+]([O-])c1cc(/C=N/O)ccc1SCc1ccccc1	–	–	–	–	–	-66
COc1ccc(/C=N/NC(=O)c2nc(-c3ccccc3)cc(-c3ccccc3)n2)cc1OC	?	?	–	–	2.33µM	–
C/C(=C\c1cccc(Cl)c1Cl)C(=O)c1c(C)cc(C)[nH]c1=O	–	–	–	–	18.5µM	–
Cc1cc(=O)n2nc(N3CCC(C(=O)NCC(C)c4ccccc4)CC3)sc2n1 (stereo not given)	–	–	–	–	–	–
COc1ccc(Nc2nc(S(=O)(=O)c3ccc(C)cc3)c(Cl)s2)cc1	?	–	–	–	?	-94
Cc1cc(C)c(S(=O)(=O)/N=C2/C=C(Sc3ncn[nH]3)C(=O)c3ccccc32)cc1C	?	1.7µM	0.32µM	–	10µM	-100
CC(C)CC(=O)NC(=S)Nc1ccc(NC(=O)c2ccco2)cc1	–	?	?	–	6.6µM	?
COc1cccc(C(=O)Nc2cccc(C(=O)OCc3cc(=O)n4nc(C5CC5)sc4n3)c2)c1	·	·	–	·	·	–
Cc1ccc(C(=O)Nc2cccc3ccccc23)cc1	–	–	–	–	–	–
CSc1ccc(CN2CCN(C(=O)CC(C)C)CC2)cc1	11µM	–	–	–	–	–
SMILES	HCV inh	Pf growth 48h	Sm TGR inh	SARS PLpro yeast	Pf growth 96h	HCMV antiviral
O=S(=O)(c1cc(F)ccc1F)N1CCN(c2ccccn2)CC1	–	–	–	–	–	–
C=CCn1c(SCC(=O)Nc2ccc3c(c2)OCCO3)nnc1-c1ccccn1	–	–	–	–	–	–
COc1ccc(CCNC(=O)CCS(=O)(=O)c2ccc3c(c2)oc(=O)n3C)cc1OC	–	?	–	–	4.15µM	?
CC1CCCN(C2(O)C(=O)Nc3ccc([N+](=O)[O-])cc32)C1 (stereo not given)	–	–	–	–	–	-63
O=C1CCCCC1(CCc1ccncc1)CCc1ccncc1	?	·	·	·	·	–
COc1cc(Cl)c(CN2CCC(CO)(CCOc3ccccc3)CC2)cc1OC	?	?	–	–	?	–
COc1ccc(Cl)cc1NC(=O)c1ncn(-c2ccccc2)n1	·	·	–	·	·	–
Cc1ccc2nc(N3CC(=O)Nc4ccccc43)nc(-c3ccccc3)c2c1	?	–	–	–	9.3µM	–
CCN1CCN(Cc2c(O)ccc3c2O/C(=C\c2ccc(C)cc2)C3=O)CC1	–	5.2µM	?	–	2.3µM	–
CCOC(=O)c1[nH]c2c(c1-c1ccccc1)C(=O)CC(c1ccccc1)C2 (stereo not given)	–[8.37 µM]	–	–	–	?	–
Cc1cccc(C)c1NC(=O)CN(C)C(=O)c1ccc2nc[nH]c2c1	–	–	–	–	–	–
O=C(CSc1nnc(CCCN2C(=O)c3cccc4cccc(c34)C2=O)n1-c1ccccc1)NCCCN1CCOCC1	–	9.3µM	–	–	–	–
CCn1c(=O)c2cc(C(=O)N(C)c3cc(C)ccc3C)sc2c2ccccc21	·	·	–	·	·	–
O=C(NCCN1CCC(n2c(=O)[nH]c3ccccc32)CC1)c1ccccc1	·	·	·	·	·	–
N#Cc1c(SCC(=O)OCc2ccccc2)nsc1SCC(=O)OCc1ccccc1	–	·	–	–	–	–
CN(CCOc1ccc(Cl)cc1)C(=O)c1ccc(S(=O)(=O)N2CCOCC2)cc1	?	?	–	–	?	?
O=C(COC(=O)c1ccc(F)cc1)Nc1cc(S(=O)(=O)N2CCOCC2)ccc1N1CCCC1	–	–	–	–	–	–
Cc1cccc2cc(CN(CC3CCCO3)C(=O)NC3CCCCC3)c(=O)[nH]c12 (stereo not given)	–	?	–	–	·	–
NC(=O)c1ccc(-n2nnnc2SCC(=O)c2ccc(O)c(O)c2)cc1	–	–	–	–	?	-100.1
O=C1C2ON(c3ccccc3)C(c3ccncc3)C2C(=O)N1c1ccc(N2CCOCC2)cc1 (stereo not given)	?	·	–	–	–	-74.9
c1ccc(-c2nc(NCc3ccco3)c3oc4ccccc4c3n2)cc1	?	?	–	–	?	–
O=C1NCN(c2ccccc2)C12CCNCC2	–	2.6µM	–	–	?	–
COc1cc(/C=C/C=C2/CC/C(=C/C=C/c3ccc(O)c(OC)c3)C2=O)ccc1O	?	·	·	·	·	-99
COc1cccc(C=NNC(=S)NN=Cc2cccc(OC)c2OC)c1OC	?	·	·	·	·	–
CCN1CCN(c2ncnc3scc(-c4ccc(OC)cc4)c23)CC1	–	–[0.00184 µM]	–	–	–	–
CCC(C)(C)NC(=O)C(c1cccc(OC)c1OC)N(C(=O)CCC(=O)Nc1cc(C)on1)c1ccc2c(c1)OCCO2 (stereo not given)	–	?	–	–	?	?
COc1ccc(NC(=O)CCOc2cc(C)ccc2C)cc1S(=O)(=O)N1CCCCC1	?	·	·	–	·	-62
Cc1cccc2c1-c1sc(C(=O)N(C)c3cccc(C(F)(F)F)c3)cc1CO2	·	·	–	·	·	–
COc1ccc(Cl)cc1NC(=O)COC(=O)c1c(-c2ccccc2)noc1C	4µM	?	–	–	?	–
